# Measurements reported in PubChem BioAssay (NCI).
# About 83,000 compounds went through this panel and 20% of them were active in at least one assay; those are over-represented in the sample as a whole.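 Activity criterion: percent growth below 10, measured after cells in 96-well plates were exposed to a single compound concentration for 48 hours.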 Calls of active or inactive are those of the source.
# Tested on: HL-60(TB) leukemia
# Test: NCI-60 one-dose screen, 48 h (100 = growth as untreated, 0 = no growth, -100 = all killed)
# Conditions: 10 µM unless noted
row,SMILES,growth
1,CCCCCCCCCCCCCCCCCC[S+](C)CC (stereo not given),13% (inactive)
2,Cc1nc(/N=C(\N)NC(=O)Nc2ccccc2Cl)sc1C,3.77% (active)
3,O=C1CC[C@@H]2CCCC[C@@H]2C1,110% (inactive)
4,NC(=O)c1cccc([C@@H]2O[C@H](CO)[C@@H](O)[C@H]2O)c1,39.5% (inactive)
5,CCOC(=O)c1c(-c2cc(OC)c(OC)c(OC)c2)csc1N,96.3% (inactive)
6,O=NN(Cc1cccnc1)C(=O)NC1CCCCC1,120% (inactive)
7,N#Cc1cc(-c2ccnc(Nc3ccc(NC(=O)CCl)cc3)n2)ccc1N1CCCC1,-49.2% (active)
8,C=CC(=O)Nc1cccc(Nc2nc(Nc3ccc(N4CCN(C(C)=O)CC4)cc3OC)ncc2C(F)(F)F)c1,-25.2% (active)
9,CCCCCc1ccc(S(=O)(=O)Nc2ccc3nc(N)oc3c2)cc1,28.9% (inactive)
10,CN(C)CCCC1(c2ccc(F)cc2)OCc2cc(-c3ccc(C(F)(F)F)nc3)ccc21 (stereo not given),43.1% (inactive)
11,O=C(CN1C(=O)c2ccccc2S1(=O)=O)Nc1nc(-c2cc3ccccc3oc2=O)cs1,101% (inactive)
12,N#Cc1c(-c2cccc(Cl)c2)cc(-c2cccc(Cl)c2)[nH]c1=O,-11.9% (active)
13,Cc1cc2nc3ccc(N=Nc4ccc(N(C)C)cc4)cc3n(-c3ccccc3)c-2cc1=N,-2.79% (active)
14,COc1ccc(C2=Nn3c(nnc3-c3cc(Cl)cc(Cl)c3Cl)SC2)cc1,-32% (active)
15,CN1CCC2(CC1)N=C(SCC(=O)Nc1cnc3ccccc3c1)C(c1ccc(Br)cc1)=N2,-40.7% (active)
16,NC1=Nc2ccccc2N(O)N1,88.4% (inactive)
17,C=CCOC(=O)Nc1cccn([C@H](Cc2ccccc2)C(=O)NCCC(C)C)c1=O,95.1% (inactive)
18,COc1cc(/C=C2\C(=O)Nc3ccccc32)cc(OC)c1O,1.88% (active)
19,COc1cc(C#N)cc(OC)c1OCCN(CCOc1c(OC)cc(C#N)cc1OC)S(=O)(=O)c1ccc(C)cc1,102% (inactive)
20,O=C(N/N=C/c1ccc(Cl)cc1Cl)c1ccc2nc(-c3ccc(Cl)cc3)[nH]c2c1,5.77% (active)

row,SMILES,growth
1,COc1ccc(C(=O)OC2C(OC3C(O)COC(O[C@H]4C[C@H]5[C@@H]6CC=C7C[C@@H](O)CC[C@]7(C)[C@H]6CC[C@]5(C)[C@H]4[C@H](C)C(=O)CCC(C)C)C3OC(=O)C(C)C)OCC(O)C2O)cc1 (stereo not given in full),-17% (active)
2,Nc1nc(-c2cccc3ccccc23)cc2ccccc12,-48.5% (active)
3,C=C(C)[C@@H]1CC[C@]2(C(=O)O)CC[C@]3(C)[C@H](CC[C@@H]4[C@@]5(C)C[C@@H](CC#Cc6ccccc6)C(=O)C(C)(C)[C@@H]5CC[C@]43C)[C@@H]12,3.03% (active)
4,COc1ccc(-c2cc3cnc4ccccc4c3oc2=O)cc1,94.2% (inactive)
5,CCOC(=O)c1cc(C)n(-c2ccc(C(=O)O)cc2)c1C,86.2% (inactive)
6,Nc1ccc(N)c([N+](=O)[O-])c1,110% (inactive)
7,COCc1c(-c2ccc(NC(=O)Nc3cc(C(F)(F)F)ccc3F)c(F)c2)c2c(N)ncnn2c1CN1CCOCC1,-22% (active)
8,Cc1oc(-c2ccccc2Cl)cc1C(=O)Nc1ccc(S(N)(=O)=O)cc1,102% (inactive)
9,O=C1C=CC2(NN=C(c3ccccc3)N2c2cccc(Cl)c2)C(Cl)=C1 (stereo not given),33% (inactive)
10,CN1c2ccccc2S(=O)(=O)n2c(SCC(=O)Nc3nc4ccc(F)cc4s3)nnc21,105% (inactive)
11,CC(C)[C@H](CN)NC[C@H](C)NS(=O)(=O)c1ccc(C(C)(C)C)cc1,95.4% (inactive)
12,COc1ccc(C(=O)c2ccc(C)cc2)c(OC)c1OC,93.4% (inactive)
13,CCCCCCCCCCCCCCCCOc1ccc(C)cc1,134% (inactive)
14,COc1cccc(-c2nc3sccn3c2-c2ccnc(NCCCNS(=O)(=O)c3cccc(F)c3)c2)c1,-26.9% (active)
15,COc1cc(C)cc(-c2c(-c3cc(N4CC(O)C4)nc(-c4cccnc4)n3)cnn2C)c1,105% (inactive)
16,CN1CCN(c2ccc(-c3ccc4ncc(C#N)c(Nc5ccc(F)c(Cl)c5)c4c3)cn2)CC1,38.1% (inactive)
17,O=C1C2C(c3cccs3)C=C(c3ccc(Cl)cc3)N2C(=S)N1c1ccccc1 (stereo not given),99.8% (inactive)
18,O=S(=O)(c1ccc(N/N=C\c2ccccc2Cl)cc1)c1ccc(N/N=C/c2ccccc2Cl)cc1,74% (inactive)
19,O=Cc1c(OCc2cnnn2CC(=O)Nc2ccc(Cl)cc2)ccc2ccccc12,98.5% (inactive)
20,O=C(c1ccc(Nc2nccc(NCCCNc3ccnc4cc(Cl)ccc34)n2)cc1)N1CCCCC1,22.4% (inactive)
